High-throughput results (PubChem BioAssay)
aSyn UTR act – Activators working through SNCA 5'UTR binding (MLPCN) | activity score, % (tested at 7.5 µM), hits read low | alpha-synuclein 5'UTR reporter, activators screen | hit rate 7.1% among 300,000; in the data active = activity score below about -60%
Numbers without * were called inactive. Only a sample is shown.

SMILES	aSyn UTR act
CSCCNC(=O)c1ccc(C(C)(C)C)cc1	-83.7*
Cc1nn(-c2ccccc2)c(C)c1C(=O)NCCc1ccccc1	-81.8*
CCOC(=O)Cc1csc(NC(=O)c2c(O)c3ccccc3n(CC(C)C)c2=O)n1	74.6
OCC1CCCN(C(=S)NCCc2ccccc2)C1 (stereo not drawn)	-106.5*
COc1ccccc1NC(=O)COc1ccc(C(F)(F)F)cc1[N+](=O)[O-]	-72.7*
CCc1nnc(NC(=O)c2ccc3c(c2)C(=O)N(C(C)(C)C)C3=O)s1	-145.0*
Cc1cccc(/C(N)=N/OC(=O)CCCc2ccccc2)c1	-88.8*
NC(=O)N/N=C/c1ccc(-c2cccc(C(F)(F)F)c2)o1	-84.1*
O=C(CSCc1ccco1)N1CCc2ccccc21	-82.8*
CC(=O)Nc1cc(-c2nc3ccccc3o2)ccc1Cl	-77.1*
CN(C)c1ccc(/C=C2\CCC/C(=C\c3ccccc3)C2=O)cc1	-81.1*
Cc1ccn2cc(C(=O)Nc3nnc(C)s3)nc2c1	-110.9*
Cc1cccn2cc(-c3ccccc3)nc12	-152.3*
COc1ccccc1N=Cc1c(C)c(C#N)c2[nH]c3ccccc3n2c1=O	-89.8*
Cc1cc(-c2nc3ncccc3o2)ccc1N	-111.0*
C(=C\c1ccccn1)/c1cccnc1	-75.6*
C=CCn1c(Sc2ccccc2)nc2c1c(=O)[nH]c(=O)n2C	59.6
COc1ccc(Cn2c(C3CC3)nc3ccc(NC(=O)c4ccco4)cc3c2=O)cc1	-151.5*
O=C(Nc1ccc2c(c1)OCO2)OCc1ccccc1	-123.5*
NN/C(=C\[N+](=O)[O-])Nc1ccccc1	-69.8*
Cc1csc2ncc(C(=O)Nc3ccccc3Cl)c(=O)n12	-204.3*
O=C(c1ccccc1-c1nc(-c2ccc(Cl)cc2)no1)N1CCCC1	-251.2*
O=C(Nc1ccccn1)c1ccc(Br)s1	-190.7*
Cc1ccc(Cn2ccc(=O)c(Cc3c(Cl)cccc3Cl)c2C)cc1	51.0
O=C(O)c1cccc2c1-c1ccccc1/C2=N\Nc1ccccc1	-82.9*
SMILES	aSyn UTR act
CCN(CC)c1ccc2c(-c3ccc(S(=O)(=O)O)cc3S(=O)(=O)[O-])c3ccc(=[N+](CC)CC)cc-3oc2c1	80.2
O=C(CSc1nnc(-c2ccc(O)cc2)o1)N1CCOCC1	-76.8*
CC(=O)c1ccc(OCc2cc(C(=O)N(C)Cc3ccccn3)no2)cc1	-64.9*
CCNC(=S)N/N=C/c1cc(C)n(-c2ccc(Cl)cc2)c1C	-124.7*
CN1CCN(c2ccc(-c3ccnn3C(=O)Nc3ccccc3)cc2)CC1	-71.8*
COc1ccc(-c2nc3n(c2C)Cc2ccccc2-3)cc1	-129.5*
CCNC(=O)COc1ccc(-c2ccccc2)cc1	-115.8*
Cc1ccc(-c2cn3nc(C)c(C)nc3n2)cc1	72.7
O=C1/C(=C/c2cccnc2)Oc2cc(OS(=O)(=O)c3ccccc3)ccc21	-82.2*
COc1ccc(N2CCN(C(=O)C3(C)CC3(Cl)Cl)CC2)cc1 (stereo not drawn)	-82.1*
Cc1ccccc1NC(=O)c1ccc(CSc2ncccn2)cc1	-82.5*
